According to PubChem BioAssay (NCI):
The panel holds about 83,000 compounds, 20% with a hit somewhere; the sample as a whole holds those more often.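 Assay: single dose, 48 h. Readout: percent growth (0 = no net growth; negative = cell death). Active: <10.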 Activity calls are given as the source filed them.

What follows are compounds tested on SK-MEL-5 melanoma (assay: NCI-60 one-dose screen, 48 h (100 = growth as untreated, 0 = no growth, -100 = all killed)). Conditions: 10 µM unless noted.

Structure (SMILES) | growth
CCCCCCCCN=C(NCCCCCCCC)SCc1cccc2ccccc12 | -95.3% (active)
N=C(N)c1ccc(-c2ccc(-c3cccs3)s2)cc1F | -98% (active)
COc1ccc2nc(-c3ccc(-c4noc(-c5ccc(Cl)cc5)n4)cc3)[nH]c2c1 | 78.8% (inactive)
Cc1cccc2nc3ccccc3c(Nc3ccc(NS(C)(=O)=O)cc3)c12 | 48.3% (inactive)
CC(C)CCSc1nc(Nc2ccccc2)c(C#N)c(-c2ccc(F)cc2)n1 | 96.6% (inactive)
COc1cc(OC)cc(-c2ccc(-c3ccc(C(=N)N)s3)s2)c1 | -97.4% (active)
COc1ccc(-c2ccc(-c3ccc(C(=N)N)s3)s2)cc1 | -97.8% (active)
C#CCO[C@H]1CC[C@H](OCC#C)[C@@H]2[C@H]1[C@H]1C[C@@H]3[C@@]4(C)CCC[C@@](C)(C(=O)OC)[C@@H]4CC[C@@]23C=C1C(C)C | 87.6% (inactive)
COC(=O)[C@H](Cc1cn(C)cn1)NC(=O)[C@H](CC(C)C)NC(=O)Nc1cc(C(F)(F)F)cc(C(F)(F)F)c1 | -95.4% [100 µM] (active)
O=C1CCCN1C1CCN2CCCc3cccc1c32 (stereo not given) | 110% (inactive)
O=C(CCCN1CCC(O)(c2ccc(Br)cc2)CC1)c1ccc(F)cc1 | -1.83% (active)
COc1ccc(/C=N/NC(N)=S)c(OC)n1 | 93.1% (inactive)
CCN1C(=O)N(CC)C2C1N=C(SC)N2/N=C/C=C/c1ccccc1OC (stereo not given) | 0.74% (active)
C/C(=N\Nc1ccc([N+](=O)[O-])cn1)c1ccc(N)cc1 | 101% (inactive)
N/C(=N\O)c1ncc(-c2ccc(C(F)(F)F)cc2)c(NC2CCCCCC2)n1 | -85.8% [100 µM] (active)
O=[N+]([O-])c1ccc(Sc2nc(Cl)nc(NC3CCCC3)n2)cc1 | -90.3% [100 µM] (active)
Cc1cc2nc(CN)[nH]c2cc1C | 104% (inactive)
ClC1=NC(Cl)C(Cl)=N/C1=N\c1ncn[nH]1 (stereo not given) | 74.1% (inactive)
COc1ccc(CNc2c3ccccc3nc3ccccc23)cc1F | 36.5% (inactive)
CCOC(=O)C1C(=O)C=C(c2ccccc2)CC1c1sc(N(C)Cc2ccccc2)nc1Cl (stereo not given) | 92.7% (inactive)
CCOC(=O)c1cc(C(=O)OCC)c(C)nc1C | 107% (inactive)
O=C1OCC2=C1C(c1ccccc1)c1cc3c(cc1N2CCO)CCC3 (stereo not given) | -29.2% (active)
O=C(CC(=O)c1ccccc1F)Nc1ccc([N+](=O)[O-])cc1 | 86.4% (inactive)
Cc1cc(Nc2c3ccccc3nc3ccccc23)ccc1NS(C)(=O)=O | 43.4% (inactive)
COC(=O)CSc1ccc(Cl)cc1 | 114% (inactive)
